We go through 88 molecules from PubChem BioAssay AID1645855 (Buhrlage Lab, Dana-Farber Cancer Institute and Novartis …, 2021).

About 3,100 (6.6%) of roughly 47,000 compounds were called active. No stated cut-off is given here; in the data, active means inhibition above about 30%; inactive means the rest. Only a selection was taken, and actives are over-represented in it overall.

For this assay, the target named is Ubiquitin carboxyl-terminal hydrolase 17-like protein 5 (Homo sapiens) (UniProt A8MUK1). As to the kind of experiment: inhibitors of human USP17 deubiquitinase (AID 1645855). As to conditions: purified USP17, Ub-rhodamine cleavage fluorescence, 3 h; at 50 µM; active compounds read high.
Sequence of Ubiquitin carboxyl-terminal hydrolase 17-like protein 5 (Homo sapiens) (A8MUK1 whole entry, looked up): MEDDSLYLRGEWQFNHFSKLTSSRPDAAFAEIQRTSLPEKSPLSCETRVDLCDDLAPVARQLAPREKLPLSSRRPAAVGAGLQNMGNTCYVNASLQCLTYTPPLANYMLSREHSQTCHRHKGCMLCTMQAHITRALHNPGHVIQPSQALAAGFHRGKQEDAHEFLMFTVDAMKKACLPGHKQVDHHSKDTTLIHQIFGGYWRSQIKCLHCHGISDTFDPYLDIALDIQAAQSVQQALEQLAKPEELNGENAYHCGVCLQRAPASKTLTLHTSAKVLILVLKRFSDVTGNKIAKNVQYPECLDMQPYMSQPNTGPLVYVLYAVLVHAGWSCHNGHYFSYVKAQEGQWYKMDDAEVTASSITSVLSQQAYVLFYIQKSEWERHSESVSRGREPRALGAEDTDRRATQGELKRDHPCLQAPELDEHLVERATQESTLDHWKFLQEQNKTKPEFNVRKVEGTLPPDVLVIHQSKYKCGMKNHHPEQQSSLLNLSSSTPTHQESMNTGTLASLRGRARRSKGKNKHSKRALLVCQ
In the case of `C\C=C(/C=C(C)/C=C(C)/C=C/C=C(\C)C(=O)[C@]12O[C@H]1[C@@](O)(CCO)NC2=O)C(=O)OC`, the inhibition is -48.6% (inactive). Consider `COc1ccc(-c2noc(-c3ccc(N(C)Cc4ccco4)nn3)n2)cc1`, for which the inhibition is 30.7% (active).

`Cc1nc(SCC#N)c2oc3ccccc3c2n1`: the inhibition was 60.3% (active).

For `COc1ccc(CN=C2NS(=O)(=O)C(c3ccc(F)cc3)=C2C)cc1OC`, the inhibition was 66.4% (active). Regarding `c1ccc(-c2nc3c4ccccc4nc(NC4CCCC4)n3n2)cc1`, the inhibition is -4.03% (inactive). Under `O=C1N(c2cccc(F)c2)c2ncccc2S(=O)(=O)N1Cc1ccccc1` stands 2.92% (inactive); under `Cc1ccc(C)c(S(=O)(=O)N2CCC(c3nc(C(=O)N(C)C)c(C)o3)CC2)c1`, -7.71% (inactive). As for `Cc1ccc2occ(CC(=O)Nc3sc4c(c3C(=O)NCc3cccnc3)CCCC4)c2c1`, the figure is 33.6% (active). Take `CC(=O)CCCSc1ncnc2c1sc1nc(N3CCOCC3)c3c(c12)CC(C)(C)OC3`: the inhibition was 16.1% (inactive).

Take `CCCCc1nc2sc3c(SCC(=O)NCc4ccccc4)ncnc3c2c2c1CCC2`: the inhibition was 44.6% (active).

Turning to `COCCNC(=O)C1c2ccccc2C(=O)N(C2CCCC2)C12CCCCC2` (stereo not drawn), the inhibition is -1.76% (inactive). As for `COc1ccccc1OCCC(=O)Nc1cccc(S(=O)(=O)N(C)C)c1`, the figure is 9.63% (inactive); as for `Cc1cc(Nc2ccc(C(=O)NCC(C)C)cc2)n2nc(-c3cccnc3)nc2n1`, -7.54% (inactive). Under `O=C(Cc1csc(NC(=O)c2ccc(=O)[nH]c2)n1)NCc1ccco1` stands -18.1% (inactive); under `COc1ccc(CCC(=O)Nc2ccc3nc(N4CCOCC4)cc(C)c3c2)cc1`, 33.3% (active); under `COc1ccc(S(=O)(=O)N2CC(C(=O)NC3CCCCC3)C3(CCOCC3)C2)cc1` (stereo not drawn), 0.196% (inactive).

Consider `CCOc1ccccc1NC(=O)COc1cccc2c1OC(C)(C)C2`, for which the inhibition was 8.61% (inactive). As for `O=C(NCCC1=CCCCC1)c1ccc(-c2noc(-c3ccccc3)n2)s1`, the figure is 2.81% (inactive); as for `COc1ccc(C2=Nc3ncnn3C2=NCc2ccc(F)cc2)cc1OC`, -4% (inactive); as for `CCSc1nc(-c2ccccc2)nc2sc3c(c12)CC(C)(C)OC3`, -11.1% (inactive). As for `COc1cccc(NC(=O)c2ccc3c(c2)N(S(C)(=O)=O)CC3)c1`, the figure is 30.4% (active). Under `Cc1nc(-c2ccc(C(=O)NCc3ccc4c(c3)OCO4)cc2)cs1` stands 29.5% (inactive).

As to `COc1ccc(-c2cnc(SCCNC(=O)c3cccc(F)c3)[nH]2)cc1`, the inhibition was -3.6% (inactive). Under `COc1ccc(CCNC(=O)CSc2cn(CCNC(=O)c3ccccc3C)c3ccccc23)cc1OC` stands 18.8% (inactive); under `CCS(=O)(=O)n1nc(NCc2ccccc2)nc1NCc1ccccc1`, 1.97% (inactive); under `Cc1cc(=O)n(CC(=O)Nc2ccc(F)cc2C)c(N2CCCC2)n1`, 16.9% (inactive). Under `CC(C)Cc1nc2sc3c(NCc4ccco4)ncnc3c2c2c1CCC2` stands 43.3% (active); under `COc1cccc(N2CCN(C(=O)Nc3ccc4c(c3)NC(=O)CO4)CC2)c1`, 45% (active). Under `COCCN(CCOC)S(=O)(=O)c1ccc(C(=O)Nc2sccc2C(N)=O)cc1` stands 7.55% (inactive); under `O=C(NCc1ccccc1)c1nc[nH]c1C(=O)NCc1cccc(C(F)(F)F)c1`, -0.00262% (inactive); under `CCc1cc(=O)n(CC(=O)NC2CCCC2)c(N2CCOCC2)n1`, 0.695% (inactive). Turning to `COc1ccc(CCNc2ncnc3c2cnn3Cc2ccccc2)cc1OC`, the inhibition is -18.7% (inactive).

Regarding `CC(C)c1ccc(S(=O)(=O)N[C@H](C)C(=O)NCc2cscn2)cc1`, the inhibition is 6.37% (inactive). Under `CCc1nc(=O)c2ccccc2n1C1=CCN(Cc2cn(C)nc2C)CC1` stands 4.86% (inactive); under `CC(=O)c1ccc(N2CCN(C(=O)c3ccc4noc(-c5ccccc5)c4c3)CC2)cc1`, -0.00315% (inactive). For `O=C(NC1CC1)c1cccc(OCC2CCCN(C(=O)c3cc(F)ccc3F)C2)c1` (stereo not drawn), the inhibition was -3.72% (inactive). Take `CCOc1ccccc1CNC(=O)CCn1c(-c2ccc(F)cc2)cc(C(C)=O)c1C`: the inhibition is -2.37% (inactive). As for `O=C(CCCC1=NS(=O)(=O)c2ccccc2N1)Nc1ccc(C(=O)O)cc1`, the figure is 25.1% (inactive). As for `COc1ccc(N2CCN(Cc3cc(=O)oc4cc(O)ccc34)CC2)cc1`, the inhibition was 4.8% (inactive). As for `O=C(CNc1ccc(OC2CCCC2)cc1)N1CCNC1=O`, the inhibition was 11.8% (inactive). As to `CC1CCN(S(=O)(=O)N2CCCC(C(=O)Nc3ccccc3Cl)C2)CC1` (stereo not drawn), the inhibition was 1.17% (inactive). Under `Cc1ccc(CN2CCC(N3CCN(C(=O)c4c(C)nn(C)c4C)CC3=O)CC2)cc1` stands 2.05% (inactive); under `CCn1c(CC(=O)Nc2ccccc2)nnc1SCC(=O)N1CCOCC1`, 1.1% (inactive); under `COc1ccc(CN2CCN(C(=O)c3ccc4c(c3)OCO4)CC2)cn1`, -5.73% (inactive).

With `CC1=N[C@@]2(CC[C@@H]3CN(C(=O)Nc4ccccc4C)C[C@@H]32)C(=O)N1CC1CC1`, the inhibition was -23.9% (inactive). As for `O=C(O)COCC(=O)Nc1scc2c1c(=O)oc1ccccc12`, the figure is 15.1% (inactive); as for `Cc1ccc(NCc2cc3c(C)nn(-c4ccccc4)c3[nH]c2=O)cc1C`, -32.1% (inactive).

Consider `NC(=O)c1c(NC(=O)c2ccccc2Oc2ccccc2)sc2c1CCN(Cc1ccccc1)C2`, for which the inhibition was 30.4% (active). Under `Cc1ccc(S(=O)(=O)Nc2nc3ccccc3n3nnnc23)cc1` stands -34.7% (inactive); under `COc1cccc(C(=O)N2CCC(c3nc4ccncc4n3C)C2)c1` (stereo not drawn), 10% (inactive).

On to `Cc1nnc(-c2cn(CC(=O)NC3CCCCC3)c3ccccc23)o1`, for which the inhibition was 6.87% (inactive). As for `CCc1cc(C2CCCN2S(=O)(=O)c2ccc(C(C)C)cc2)on1` (stereo not drawn), the figure is 9.48% (inactive); as for `COc1ccccc1CNC(=O)c1ccc(-n2nc(C)c3c2CCCC3=O)cc1`, -3.98% (inactive). On to `Cc1cccc(NC(=O)c2csc(-c3cn(C)c4ncccc34)n2)c1`, for which the inhibition was 2.63% (inactive). `Cc1ccc(C)c(N2CCN(C(=O)CCC(=O)Nc3ccc4nc(N5CCN(C)CC5)cc(C)c4c3)CC2)c1`: the inhibition is -11.5% (inactive). As for `Cc1ccc(CNC(=O)CCCn2c(=O)c3sccc3n(CC(=O)OCc3ccccc3)c2=O)cc1`, the figure is 47.4% (active); as for `Cc1cccc(C)c1NS(=O)(=O)c1ccc(N2CCCC2=O)cc1`, -8.71% (inactive); as for `CCCCCCSc1ncnc2c1sc1nc(-c3ccccc3)c3c(c12)CC(C)(C)OC3`, 3.28% (inactive). As for `Cc1cc(N)nc2c1c(C)nn2-c1ncc(C(F)(F)F)cc1Cl`, the figure is -15.8% (inactive); as for `O=C(CSc1ncc(-c2ccc(F)cc2)[nH]1)N1CCCC1`, 2.63% (inactive); as for `Cc1cccc(OCCCC(=O)Nc2sc3c(c2C(N)=O)CCCC3)c1C`, -11% (inactive). As for `Fc1cccc(Nc2nc(-c3ccncc3)nc3c2CCC3)c1`, the figure is 48.8% (active). As for `CCN1CCN(C2=Nc3c(Cl)cc(Cl)c4cccc2c34)CC1`, the inhibition is -158% (inactive). As for `COc1ccc(CCNC(=O)c2ccccc2OCc2ccc(F)cc2)cc1`, the figure is 16.7% (inactive); as for `Cc1cccc(CNC(=O)C2CCCN(S(=O)(=O)Cc3ccc(F)cc3)C2)c1` (stereo not drawn), 56.7% (active); as for `N#Cc1ccccc1NC(=O)c1cccc2c1SCCC2=O`, 8.87% (inactive). As for `CC(C)=CCC(O)C1=CC(=O)c2c(O)ccc(O)c2C1=O` (stereo not drawn), the figure is 95.2% (active); as for `Cc1nnc(N2CCN(C(c3ccccc3)c3ccccc3)CC2)[nH]c1=O`, -0.696% (inactive); as for `O=C(CN1CCN(c2ccccc2)CC1)c1ccccc1`, -12.9% (inactive). As for `CC(NC(=O)c1csc(C(=O)NC2CC2)n1)c1ccc(F)cc1` (stereo not drawn), the figure is 7.32% (inactive); as for `COc1ccc(C(NC(=O)CN(C)Cc2ccc3c(c2)OCO3)c2ccccc2)cc1` (stereo not drawn), 35.3% (active); as for `Cc1ccn2c(NCCc3ccccc3)c(-c3ccc(O)cc3)nc2c1`, 20.5% (inactive). Turning to `Cc1noc(C)c1CN1C[C@H](OCc2ccccn2)[C@H]2OCCC[C@H]21`, the inhibition is -5.79% (inactive). Under `O=C1NC(c2ccccc2)=N/C1=C/c1ccc(F)cc1` stands 39.9% (active); under `CC1CCN(C(=O)CSc2ccc3nnc(-c4cccc(F)c4)n3n2)CC1`, -2.06% (inactive).

In the case of `Cc1ccc(NS(=O)(=O)c2cc(C(=O)NCc3cccnc3)ccc2Cl)cc1`, the inhibition was 6.21% (inactive). As for `COc1ccc(C(=O)Nc2cc(=O)[nH]c3nc(Cc4ccccc4)nn23)cc1`, the figure is -0.0855% (inactive); as for `Cc1nc(SCC(=O)Nc2cc(Cl)cc(Cl)c2)c2oc3ccccc3c2n1`, -0.843% (inactive); as for `CCCNC(=O)c1nn(-c2ccc(F)cc2)c2c1CCCCC2`, 3.82% (inactive).

`CN(C(=O)c1ncccn1)[C@H]1CC[C@@]2(C)C[C@H](c3ccccc3)C[C@](C)(O2)[C@@H]1O`: the inhibition was 3.44% (inactive). Take `CCc1ccc(C(=O)Cn2c(N3CCOCC3)nc3ccccc32)cc1`: the inhibition is -2.13% (inactive).

Consider `Nc1nc(COC(=O)c2ccoc2)nc(Nc2ccccc2)n1`, for which the inhibition is -3.92% (inactive). As for `N#Cc1ccc(-c2csc(COc3ccccc3Cl)n2)cc1`, the figure is 35% (active); as for `COc1ccc(CN(C)c2ccc(S(=O)(=O)Nc3ccccn3)cn2)cc1`, 6.32% (inactive); as for `Cc1ccc(NC(=O)CCn2cnc3c2c(=O)n(C)c(=O)n3C)cc1`, -13% (inactive).

For `Cc1cccc(-c2nc(Nc3ccc(O)cc3)c3ccccc3n2)c1`, the inhibition is 69.2% (active).

Regarding `O=C(Nc1ccc(F)cc1F)c1cnn2c3c(cnc12)CCCCC3`, the inhibition is -3.64% (inactive). As for `CC(C)NC(=O)CN1C(=O)CC(C)Sc2ccc(S(=O)(=O)N3CCCCC3)cc21` (stereo not drawn), the figure is 43.8% (active).
